Drawing on PubChem BioAssay AID588511 (Johns Hopkins Ion Channel Center, 2011), this text covers normalized B-score (activity score, 25-100; higher = stronger inhibition) for 43 compounds.

Out of some 310,000 compounds screened, about 3,600 (1.2%) were called active.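 How the source made its calls: active means ratio plate-corrected score three or more library SD toward inhibition, starting fluorescence score within five deviations; inactive means the rest.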 Only a selection was taken, and actives are over-represented in it overall.

For the test, the target named is Anoctamin-1 (Mus musculus) (UniProt Q8BHY3). Briefly: TMEM16A chloride channel inhibitors, primary screen, cell-based, HTS (AID 588511).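 On normalized B-score (activity score, 25-100; higher = stronger inhibition): score derived from kinetic fluorescence span divided by baseline fluorescence per well.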 To be noted: HEK293 TMEM16A/YFP iodide influx fluorescence, ionomycin; at 10 µM.
Chain of Anoctamin-1 (Mus musculus) (Q8BHY3 whole entry, looked up): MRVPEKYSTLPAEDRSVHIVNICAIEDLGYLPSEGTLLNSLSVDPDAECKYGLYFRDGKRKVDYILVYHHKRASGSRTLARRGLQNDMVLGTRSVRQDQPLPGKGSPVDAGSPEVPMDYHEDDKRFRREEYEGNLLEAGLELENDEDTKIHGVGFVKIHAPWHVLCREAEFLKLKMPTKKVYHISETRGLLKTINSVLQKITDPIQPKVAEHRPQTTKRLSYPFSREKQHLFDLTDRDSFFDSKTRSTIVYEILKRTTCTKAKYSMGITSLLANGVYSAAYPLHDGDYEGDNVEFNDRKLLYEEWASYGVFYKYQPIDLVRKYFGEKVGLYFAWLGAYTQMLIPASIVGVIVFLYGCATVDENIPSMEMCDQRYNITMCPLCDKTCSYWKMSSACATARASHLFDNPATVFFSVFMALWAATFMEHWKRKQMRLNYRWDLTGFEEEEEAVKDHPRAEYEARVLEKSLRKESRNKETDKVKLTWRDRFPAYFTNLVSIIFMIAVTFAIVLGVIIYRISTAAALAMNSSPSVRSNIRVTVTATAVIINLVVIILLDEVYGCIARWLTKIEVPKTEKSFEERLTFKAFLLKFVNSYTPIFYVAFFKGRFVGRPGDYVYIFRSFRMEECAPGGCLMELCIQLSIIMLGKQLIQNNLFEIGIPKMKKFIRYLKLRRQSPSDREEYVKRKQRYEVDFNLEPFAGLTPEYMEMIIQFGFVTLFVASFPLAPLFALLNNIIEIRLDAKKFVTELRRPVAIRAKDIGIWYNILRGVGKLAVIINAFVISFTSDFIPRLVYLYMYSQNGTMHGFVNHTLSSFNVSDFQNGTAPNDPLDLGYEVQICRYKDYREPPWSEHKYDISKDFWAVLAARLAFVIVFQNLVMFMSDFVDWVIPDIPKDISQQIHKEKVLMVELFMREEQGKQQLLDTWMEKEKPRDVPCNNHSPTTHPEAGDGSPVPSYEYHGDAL
For `CN(C)CCOc1ccc(Cl)cc1C(C)(C)C`, the normalized B-score (activity score, 25-100; higher = stronger inhibition) entry is “inactive”.

As to `O=C(CSCc1ccc(Cl)cc1)N1CCN(Cc2ccc3c(c2)OCO3)CC1`, the normalized B-score (activity score, 25-100; higher = stronger inhibition) is 100 (active).

`Cc1ccc(C)c(OCCC(=O)OCC(=O)NC(=O)NCc2ccccc2)c1`: the normalized B-score (activity score, 25-100; higher = stronger inhibition) result was “inactive”.

`COc1ccc(NC(=S)NCc2cccs2)c(OC)c1`: the normalized B-score (activity score, 25-100; higher = stronger inhibition) result was “inactive”.

As for `Cc1ccc(S(=O)(=O)NCc2csc(C)n2)c(C)c1`, the normalized B-score (activity score, 25-100; higher = stronger inhibition) entry was “inactive”.

For `OCCn1c(-c2ccccc2)csc1=Nc1ccccc1`, the normalized B-score (activity score, 25-100; higher = stronger inhibition) is 25 (active).

Take `Cc1nc(CNS(=O)(=O)c2cccnc2)cs1`: the normalized B-score (activity score, 25-100; higher = stronger inhibition) result was “inactive”.

Consider `O=C(CCCN1C(=O)c2cccc3cccc(c23)C1=O)N1CCN(Cc2ccc3c(c2)OCO3)CC1`, for which the normalized B-score (activity score, 25-100; higher = stronger inhibition) was 100 (active).

On to `COc1ccc(N(CC(=O)NC2CCCCC2)C(=O)CNC(=O)c2ccco2)c(OC)c1`, for which the normalized B-score (activity score, 25-100; higher = stronger inhibition) result was “inactive”.

With `CC(=O)c1ccccc1OCc1ccc(C(=O)c2ccccc2)cc1`, the normalized B-score (activity score, 25-100; higher = stronger inhibition) is 25 (active).

As for `Cc1ccc(S(=O)(=O)NC(=O)Nc2nc(-c3ccc(F)c(F)c3)cs2)cc1`, the normalized B-score (activity score, 25-100; higher = stronger inhibition) entry was “inactive”.

On to `CCc1cc2c(NC(Cc3ccccc3)C(=O)O)ncnc2s1` (stereo not drawn), for which the normalized B-score (activity score, 25-100; higher = stronger inhibition) result is “inactive”.

As to `CCC(C(=O)NCCC(C)C)N(Cc1ccccc1Cl)C(=O)c1snc(C(N)=O)c1N` (stereo not drawn), the normalized B-score (activity score, 25-100; higher = stronger inhibition) entry is “inactive”.

Regarding `CCN(CC)CC(=O)c1c[nH]c2ccc(OC)cc12`, the normalized B-score (activity score, 25-100; higher = stronger inhibition) entry was “inactive”.

`O=C(N/N=C/c1ccc([N+](=O)[O-])o1)c1cccc(S(=O)(=O)N2CCOCC2)c1`: the normalized B-score (activity score, 25-100; higher = stronger inhibition) entry is “inactive”.

For `CN(C)C(=O)CCC(=O)N1CCCCC1C(=O)Nc1ccc(Oc2ccccc2F)cc1` (stereo not drawn), the normalized B-score (activity score, 25-100; higher = stronger inhibition) result was “inactive”.

Turning to `CCc1c(C)sc(NC(=O)c2cccs2)c1C(N)=O`, the normalized B-score (activity score, 25-100; higher = stronger inhibition) entry was “inactive”.

Consider `CCCCNC(=O)C1CCC(=O)N1CCc1ccccc1` (stereo not drawn), for which the normalized B-score (activity score, 25-100; higher = stronger inhibition) entry is “inactive”.

As to `O=C(O)Cc1csc(NC(=O)CSc2nnnn2-c2ccc(O)cc2)n1`, the normalized B-score (activity score, 25-100; higher = stronger inhibition) entry was “inactive”.

Consider `Cc1nc2c(ncn2-c2ccccc2)c(=O)n1NC(=O)CN1CCCC1`, for which the normalized B-score (activity score, 25-100; higher = stronger inhibition) result is “inactive”.

Regarding `C=C(C)Cn1c(C)cc(C)c(S(=O)(=O)c2ccccc2C)c1=O`, the normalized B-score (activity score, 25-100; higher = stronger inhibition) was 100 (active).

For `COCCn1c(=O)[nH]c(=O)c2cc(C(=O)c3cc(OC)ccc3O)cnc21`, the normalized B-score (activity score, 25-100; higher = stronger inhibition) entry was “inactive”.

In the case of `O=C(CNCCC1=CCCCC1)Nc1ccccc1N1CCCCCC1`, the normalized B-score (activity score, 25-100; higher = stronger inhibition) was 25 (active).

For the compound `COc1cc(SC#N)ccc1N=Cc1c(C)[nH]n(-c2ccc(C)cc2)c1=O`, the normalized B-score (activity score, 25-100; higher = stronger inhibition) entry is “inactive”.

For the compound `Cc1ccc2nsnc2c1NC(=O)c1ccccc1[N+](=O)[O-]`, the normalized B-score (activity score, 25-100; higher = stronger inhibition) result is “inactive”.

On to `O=C(c1ccc(CSc2ccccc2)cc1)N1CCCCCC1`, for which the normalized B-score (activity score, 25-100; higher = stronger inhibition) result was “inactive”.

`CC(=N\NC(=O)c1cc(Br)ccc1O)/C(=N/O)C(=O)Nc1ccccc1`: the normalized B-score (activity score, 25-100; higher = stronger inhibition) was 25 (active).

On to `Cc1ccc(Nc2cc(=O)n(C3CCCCC3)c(=O)[nH]2)cc1C`, for which the normalized B-score (activity score, 25-100; higher = stronger inhibition) result was “inactive”.

Consider `Cc1ccc(C(=O)NNC(=O)C(C)Oc2ccc3ccccc3c2)o1` (stereo not drawn), for which the normalized B-score (activity score, 25-100; higher = stronger inhibition) result was “inactive”.

Turning to `COc1ccc([C@H]2[C@H](C(C)=O)N3N=Cc4ccccc4C3C23C(=O)OC(C)(C)OC3=O)cc1` (stereo partly drawn), the normalized B-score (activity score, 25-100; higher = stronger inhibition) result is “inactive”.

In the case of `CCC(C(=O)NCc1cccnc1)n1nc(C)c2sc3ccccc3c2c1=O` (stereo not drawn), the normalized B-score (activity score, 25-100; higher = stronger inhibition) result was “inactive”.

With `O=C(Nc1cccc(Cl)c1Cl)c1ccccc1NC(=O)C1CC=CCC1C(=O)O` (stereo not drawn), the normalized B-score (activity score, 25-100; higher = stronger inhibition) entry was “inactive”.

Regarding `Cc1ccccc1NC(=O)NCC1CCN(Cc2cccc(Cl)c2)CC1`, the normalized B-score (activity score, 25-100; higher = stronger inhibition) result was “inactive”.

As for `Cc1oc2c(F)c(F)c(F)c(F)c2c1S(=O)(=O)Nc1cccc(C(F)(F)F)c1`, the normalized B-score (activity score, 25-100; higher = stronger inhibition) is 100 (active).

Regarding `CSc1cccc(NC(=S)N(Cc2ccccc2)Cc2ccccn2)c1`, the normalized B-score (activity score, 25-100; higher = stronger inhibition) entry is “inactive”.

Take `O=C(NCCN1CCOCC1)c1ccc2c(c1)N(Cc1ccc(Cl)cc1)CCS2`: the normalized B-score (activity score, 25-100; higher = stronger inhibition) result was “inactive”.

With `C=CCn1c(CNS(=O)(=O)c2ccc(Br)cc2)nnc1SC`, the normalized B-score (activity score, 25-100; higher = stronger inhibition) result is “inactive”.

Take `Cc1noc(C)c1CSc1nc2cc(S(=O)(=O)N3CCOCC3)ccc2o1`: the normalized B-score (activity score, 25-100; higher = stronger inhibition) entry is “inactive”.

As to `Cc1ccc2c(c1)N(CC(=O)N1CCCC(C)C1)C(=O)CO2` (stereo not drawn), the normalized B-score (activity score, 25-100; higher = stronger inhibition) result was “inactive”.

On to `O=C(NCCc1ccc(Cl)cc1)c1cccc(N2CCCC2=O)c1`, for which the normalized B-score (activity score, 25-100; higher = stronger inhibition) entry is “inactive”.

Take `CCCOc1ccccc1C1CC(=O)Nc2cc3c(cc21)OCO3` (stereo not drawn): the normalized B-score (activity score, 25-100; higher = stronger inhibition) was 25 (active).

With `CCOc1cc(/C=N/NC(=O)c2cccc(S(=O)(=O)N3CCOCC3)c2)ccc1OCC(=O)N(C)C`, the normalized B-score (activity score, 25-100; higher = stronger inhibition) result is “inactive”.

Take `S=C(NCc1ccco1)Nc1ccc2c(c1)OCCO2`: the normalized B-score (activity score, 25-100; higher = stronger inhibition) entry was “inactive”.
